Bioassay records from PubChem.
PGK inhibitor – inhibitors of T. brucei phosphoglycerate kinase | P07378 | PGK/GAPDH coupled, Kinase-Glo luminescence, 60 min | Potency, µM (titrated, usually from 57.5 µM), usual class: inhibitors | 380,000 compounds, 0.043% hits | AID 602233; note: nearly all actives have a fitted effect of over 60% in size
Target sequence (P07378 whole entry, looked up): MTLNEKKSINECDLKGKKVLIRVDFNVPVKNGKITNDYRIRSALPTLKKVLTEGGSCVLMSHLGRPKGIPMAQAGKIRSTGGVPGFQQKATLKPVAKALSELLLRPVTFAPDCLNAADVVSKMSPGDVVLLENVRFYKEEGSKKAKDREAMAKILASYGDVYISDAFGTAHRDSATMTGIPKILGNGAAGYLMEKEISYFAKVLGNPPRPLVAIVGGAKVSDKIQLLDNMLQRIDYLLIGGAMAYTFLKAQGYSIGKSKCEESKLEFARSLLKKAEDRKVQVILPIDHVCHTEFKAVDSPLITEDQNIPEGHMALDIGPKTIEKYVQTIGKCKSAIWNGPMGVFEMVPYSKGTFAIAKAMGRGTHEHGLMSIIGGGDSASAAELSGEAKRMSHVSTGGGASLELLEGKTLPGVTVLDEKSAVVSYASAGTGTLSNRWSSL
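Luminescent ATP detection (Kinase-Glo Plus) follows a 60-minute room-temperature incubation, with wells lacking PGK as controls. Buffer: 100 mM TEA (pH 7.6), 5 mM MgCl2, 0.01% Tween-20. Coupling enzyme GAPDH (100 nM final) supplies unstable 1,3-BPG in-well.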
GLP-1R inv ag – inverse agonists of human GLP-1 receptor. 410,000 compounds, 1.6% hits. Potency, µM (highest dose often 38.3 µM), usual class: inhibitors. HEK293 GLP-1R CRE-luciferase, luminescence, 24 h; GLP-1R form is constitutively active. P43220; note: nearly all actives have a fitted effect of over 55% in size
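GLP-1R inverse agonism mode: basal reporter luminescence in engineered HEK293 cells measured after one day of compound exposure at 37 deg C, with a 12 min room-temperature detection step.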
GLP-1R agonist – GLP-1 receptor (human) agonism | HEK293 GLP-1R CRE-luciferase, luminescence, 4-6 h; cells express a hypersensitive GLP-1R form | P43220 | AID 624172 | Potency, µM (top dose mostly 45.6 µM), actives largely listed as activators | 380,000 compounds, 0.007% hits
Tb PFK inh – inhibitors of T. brucei phosphofructokinase; 330,000 compounds, 0.17% hits; AID 485367; T. brucei PFK, ADP-Glo luminescence; Potency, µM (doses to about 57.5 µM), most hits filed as inhibitors; note: nearly all actives have a fitted effect of over 60% in size
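1.25 nM PFK with 0.5 mM F6P and 0.1 mM ATP in 0.1 M TEA pH 8.0, 5 mM MgCl2, incubated 45 min at room temperature; ADP measured by ADP-Glo luminescence; compounds titrated up to 57 uM.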
GLP1R cytotox – cytotoxicity counter-screen for GLP-1 receptor inverse agonists; HEK293 cAMP-luciferase reporter cells, luminescence, 24 h; Potency, µM (doses to about 38.3 µM), most hits filed as inhibitors; 410,000 compounds, 0.13% hits;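 note: loss of luciferase light is scored as toxicity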
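A 23 nL compound transfer followed 12 hours of cell culture at 37 deg C; exposure then lasted 24 hr. Luciferase assay detection reagent was dispensed and plates read for luminescence after a 12 min room-temperature wait.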
Pin1 inh – human Pin1 inhibition; Pin1 FP peptide displacement, HiFluor488, 10 min; 390,000 compounds, 0.009% hits; Potency, µM (top dose mostly 115 µM), hits mostly inhibitors; Q13526; active = well fitted inhibition curve with a large enough effect in the polarisation, with a control signal flat, not every such curve was filed as active; inconclusive = small, poorly fitted or top-dose-only effect, or effect the other way, or a change in a side signal; inactive = no such curve, though single readings can be large or run the other way; the % refers to the polarisation
Target sequence (Q13526 whole entry, looked up): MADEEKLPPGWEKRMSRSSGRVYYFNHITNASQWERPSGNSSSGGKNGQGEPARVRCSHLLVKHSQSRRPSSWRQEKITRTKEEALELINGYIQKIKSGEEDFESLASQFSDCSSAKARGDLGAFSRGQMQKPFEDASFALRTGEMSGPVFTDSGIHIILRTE
Each line names hits and unclear results; the compound was inactive in the other large screens. Rows were chosen to be rich in hits. Some 1.8% of all compounds tested hit in one or more screens of this group. Unless noted, calls come from the whole dose curve; as a rule, active = well fitted curve in the direction sought with a large enough effect; inconclusive = small, poorly fitted or top-dose-only effect, or another doubt; inactive = no such curve, though single readings can be large; an effect the other way counts as inactive or inconclusive.

O=S(=O)(c1ccccc1)N1CCN(c2nc(-c3ccc(Br)cc3)cs2)CC1	none (no result: PGK inhibitor, GLP-1R inv ag, GLP-1R agonist, Tb PFK inh, GLP1R cytotox)
CN1[C@@H]2CC[C@@H]1CC(OC(=O)[C@H](CO)c1ccccc1)C2 (stereo not given in full)	none (no result: PGK inhibitor, GLP-1R inv ag, Tb PFK inh, GLP1R cytotox, Pin1 inh)
CCCNC(=O)c1cnn(-c2ccc(C)c(C)c2)c1C1CCN(C(=O)OC(C)(C)C)CC1	none (no result: GLP-1R agonist, Tb PFK inh)
O=C(/C=C/c1ccc(Cl)cc1)N1CCOCC1	none
Cc1ccc(-n2ncc(C(=O)NCCc3c[nH]c4ccccc34)c2C2CCN(C(=O)OC(C)(C)C)CC2)cc1C	GLP-1R inv ag 11µM (no result: Tb PFK inh)
COc1ccc(-c2cc3nc(C)n(N)c(=O)c3s2)cc1	PGK inhibitor 4.5µM, GLP-1R inv ag inconclusive
CC[C@]12c3[nH]c4ccc(OC)cc4c3CCN1C(=O)C(CC(=O)NCc1cccc(C(F)(F)F)c1)C[C@@H]2C(=O)N1CCN(C(=O)c2ccco2)CC1 (stereo not given in full)	none
CCN(C(=O)c1oc2ccc(S(=O)(=O)N3CCCCCC3)cc2c1C)c1ccccc1	GLP-1R inv ag inconclusive (no result: GLP-1R agonist, Tb PFK inh)
CCOC(=O)c1cc(-c2ccccc2)n(CCCC(=O)Nc2ccc(C)c(Cl)c2)c1C	GLP-1R inv ag inconclusive (no result: GLP-1R agonist, Tb PFK inh)
COc1ccccc1NC(=O)Nc1nc(CC(=O)N2CCN(c3ccccc3F)CC2)cs1	GLP-1R inv ag 10µM
COC(=O)c1ccc(CSc2ccccc2NC(=S)Nc2cccc(SC)c2)o1	GLP-1R inv ag 13µM (no result: Tb PFK inh, Pin1 inh)
CCOC(=O)N/N=C/c1cn(CCCOc2ccccc2)c2ccccc12	GLP-1R inv ag 8.91µM
CC1CN(c2ccc([N+](=O)[O-])c(NCCOc3ccccc3)c2)CC(C)N1 (stereo not given)	GLP-1R inv ag inconclusive, GLP1R cytotox inconclusive
CC(=O)N1CCCc2cc(S(=O)(=O)Nc3ccc(C)c(C)c3)ccc21	none (no result: PGK inhibitor, GLP-1R inv ag, GLP-1R agonist, Tb PFK inh, GLP1R cytotox)
O=C(Nc1ccccc1N1CCCC1)C1CCN(S(=O)(=O)c2ccccc2C(F)(F)F)CC1	GLP-1R inv ag inconclusive
COC(=O)N/N=C/c1cn(CCOc2ccccc2)c2ccccc12	GLP-1R inv ag inconclusive
CCOC(=O)C1(CC2CCCCO2)CCN(Cc2nccn2-c2ccc(OC)cc2)CC1 (stereo not given)	GLP1R cytotox inconclusive
COc1ccc(S(=O)(=O)c2c(O)c3ccc(C(=O)NCc4ccccc4)cc3[nH]c2=O)cc1	none (no result: GLP-1R agonist, Tb PFK inh)
COc1cc(CNC2CCCCCCC2)cc(Br)c1OCC#N	GLP-1R inv ag inconclusive, GLP1R cytotox inconclusive
CCOC(=O)C(=NC1CCS(=O)(=O)C1)NNc1cc(Cl)ccc1Cl (stereo not given)	GLP-1R inv ag inconclusive, GLP1R cytotox inconclusive
Cc1ccc(OCC(=O)N2CC3(C)CC2CC(C)(C)C3)cc1 (stereo not given)	GLP-1R inv ag 10µM
CC1(c2ccccc2)NC(=O)N(CC(=O)Nc2ccc(Cl)c(S(=O)(=O)N3CCCCC3)c2)C1=O (stereo not given)	GLP-1R inv ag inconclusive
Cc1nn(-c2ccccc2)c(Cl)c1C(=O)NC1CCCCC1	none
CCN(CC)CCNc1ncnc2c1[nH]c1ccc(OC)cc12	none (no result: PGK inhibitor, GLP-1R inv ag, GLP-1R agonist, GLP1R cytotox, Pin1 inh)
Cc1cc(C)cc(NC(=O)Cn2cc(S(=O)(=O)NC(C)(C)C)c(S(=O)(=O)NC(C)(C)C)c2)c1	GLP-1R inv ag inconclusive (no result: GLP-1R agonist, Tb PFK inh)
COc1ccc(OC)c(CNC(=O)Cn2ncc3c([nH]c4ccc(C)cc43)c2=O)c1	none (no result: GLP-1R agonist, Tb PFK inh)
S=C1Cc2ccccc2N1	PGK inhibitor inconclusive, GLP-1R inv ag 1µM
COC(=O)c1ccc2c(=O)n(CCCCCC(=O)NCCc3ccc(Cl)cc3)c(=O)[nH]c2c1	none (no result: GLP-1R agonist, Tb PFK inh)
CCc1ccccc1NC(=O)c1ccc(CN2CCC(Cc3ccccc3)CC2)cc1	GLP-1R inv ag 8.91µM, GLP1R cytotox inconclusive
Cc1cc(C)n(-c2ccc(C(=O)Nc3ccc(S(=O)(=O)NCc4ccco4)cc3)cc2)n1	GLP-1R inv ag 11µM
O=C1/C(=C/c2cccs2)N=C(c2cccs2)N1Nc1ccccc1	GLP-1R inv ag 10µM, Pin1 inh inconclusive
COc1ccc(C(=O)NC2CC2)cc1OC1CCN(Cc2ccc(F)cc2Cl)CC1	GLP-1R inv ag 10µM, GLP1R cytotox inconclusive (no result: Tb PFK inh)
Cc1cc(OCC(=O)N(C)Cc2ccccc2)ccc1Br	GLP-1R inv ag 10µM
Cc1cc(-n2c(=O)[nH]c(=O)n(C)c2=O)ccc1Oc1ccc(S(=O)(=O)C(F)(F)F)cc1	none (no result: PGK inhibitor, GLP-1R inv ag, Tb PFK inh, GLP1R cytotox, Pin1 inh)
CCOc1ccc(C(=O)CCC(=O)Nc2ccc(C)c(S(=O)(=O)N3CCCCC3)c2)cc1	GLP-1R inv ag inconclusive
O=C(CNC(=S)N(Cc1ccccc1)Cc1ccccc1F)NCCc1ccc(Cl)cc1	GLP-1R inv ag 3.98µM
C=C[C@@]1(C)CC(=O)[C@]2(O)[C@@]3(C)[C@@H](O)CCC(C)(C)[C@@H]3[C@H](O)[C@H](OC(C)=O)[C@@]2(C)O1	GLP-1R agonist 1.3µM (no result: Tb PFK inh)
Cc1cc(C)cc(Nc2cc(C(=O)NCCCN(Cc3ccccc3)C(C)C)c3ccccc3n2)c1	GLP-1R inv ag 5.6µM, GLP1R cytotox inconclusive (no result: GLP-1R agonist, Tb PFK inh)
Cc1ccc(C(=O)N(c2ccccc2)C2CC(C)N(C(=O)c3ccco3)c3ccccc32)cc1 (stereo not given)	GLP-1R inv ag 10µM
CN(C)S(=O)(=O)c1cccc(NC(=O)COC(=O)c2ccc3ccccc3n2)c1	none
O=C(/C=C/Nc1ccccc1)c1ccccc1	GLP-1R inv ag inconclusive
CCN(c1ccccc1)S(=O)(=O)c1ccc(N2CCN(c3ccc(O)cc3)CC2)nc1	GLP-1R inv ag 4.5µM
Cc1ccc(C(c2cccc(Br)c2)c2c(C)[nH]c3ccccc23)s1 (stereo not given)	GLP-1R inv ag 10µM (no result: GLP-1R agonist, Tb PFK inh)
